PubChem BioAssay (EPA / NIEHS)
The source holds several records for some structures; these can differ, active in one and inactive in another. Activity calls are given as the source filed them. How the source made its calls, unless noted: active means hit-call score of the fitted dose curve at least 0.9, where 1 is the maximum; inactive means score below 0.9.

Tests used:
[1] = read-out: Interleukin-8 (IL8), CXCL8 (gene 3576); assay: BSK_SAg_IL8: BioMAP Diversity Plus: SAg Assay for Interleukin-8 (IL8) Biomarker Activity (AID 2283094); settings: primary human HUVEC with PBMC; actives raise or lower the signal
Summary of the method: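 ELISA read-out of IL-8 in a primary human vascular co-culture (umbilical vein endothelium plus PBMC), taken 24 h after compound addition. Values derive from bidirectional fits against DMSO negative controls.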

[2] = BSK_SAg_Proliferation: Cell Proliferation Assessment in the BioMAP Diversity Plus: SAg Assay (AID 2283095); settings: primary human HUVEC with PBMC;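 further: relative cell number as total protein by SRB absorbance in sub-confluent culture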
Summary of the method: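 Cells (endothelium plus PBMC, human primary) were dosed with chemical, cultured 96 h, fixed in 10% TCA and stained with 0.1% SRB. Absorbance at 560 nm gave relative protein, fitted bidirectionally relative to DMSO.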

[3] = BSK_SAg_SRB: Viability Assessment in the BioMAP Diversity Plus: SAg Assay (AID 2283096); settings: primary human HUVEC with PBMC;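 further: cells read one day after compound addition; hits may be either gain or loss of signal compared with DMSO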
Summary of the method: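 Total protein by sulforhodamine B staining, 24 h after dosing, in HUVEC–PBMC co-culture; DMSO-referenced bidirectional fitting.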

[4] = biological target: human CYP1A2, CYP1A2 (gene 1544) (UniProt P05177); assay: NVS_ADME_hCYP1A2: NovaScreen (NVS) CYP450-related Enzyme Activity (ADME) Assay for human CYP1A2 (AID 2283102; active means hit-call score of the fitted dose curve at least 0.9, where 1 is the maximum)
human CYP1A2, CYP1A2 (gene 1544), sequence (P05177 whole entry, looked up): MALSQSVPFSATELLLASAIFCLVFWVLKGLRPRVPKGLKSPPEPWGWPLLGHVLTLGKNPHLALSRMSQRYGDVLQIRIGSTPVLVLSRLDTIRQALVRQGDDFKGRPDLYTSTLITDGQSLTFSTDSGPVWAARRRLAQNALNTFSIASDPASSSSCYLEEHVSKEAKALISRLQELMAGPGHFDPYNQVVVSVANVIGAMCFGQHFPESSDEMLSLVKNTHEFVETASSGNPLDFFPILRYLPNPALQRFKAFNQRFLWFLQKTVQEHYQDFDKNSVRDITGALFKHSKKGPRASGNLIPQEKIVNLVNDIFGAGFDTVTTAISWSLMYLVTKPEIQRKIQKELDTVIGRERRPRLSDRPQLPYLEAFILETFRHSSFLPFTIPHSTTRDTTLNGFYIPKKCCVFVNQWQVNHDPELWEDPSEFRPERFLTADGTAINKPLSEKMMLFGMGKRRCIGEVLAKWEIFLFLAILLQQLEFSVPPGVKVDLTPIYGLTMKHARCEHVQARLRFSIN
Summary of the method: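 Compounds were tested at 10 uM in duplicate against recombinant CYP1A2 produced in insect cells. Enzyme activity was measured by fluorescence 0.5 h after dosing, with loss of signal versus acetonitrile control. Active compounds were re-tested in concentration series.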

CCOC(=O)CC(=O)CCl
AC50 [1]: 9.73 µM (active) | AC50 [2]: 16.2 µM (active) | outcome [3]: inactive

C#CCOC(=O)/C=C(C)/C=C/CC(C)CCCC(C)C (configuration not stated)
outcome [1]: inactive | outcome [2]: inactive | outcome [3]: inactive

CC(C)=CC1C(C(=O)OCc2cccc(Oc3ccccc3)c2)C1(C)C (configuration not stated)
outcome [1]: inactive | AC50 [2]: 26.3 µM (active) | AC50 [3]: 24.9 µM (active)

O=C1C=CC(=O)c2ccccc21
AC50 [1]: 0.709 µM (active) | AC50 [2]: 0.125 µM (active) | AC50 [3]: 5.33 µM (active)

O=C(Cc1ccccc1)OCCc1ccccc1
outcome [1]: inactive | outcome [2]: inactive | outcome [3]: inactive

Cc1ccccc1OP(=O)(Oc1ccccc1C)Oc1ccccc1C
AC50 [1]: 12.4 µM (active) | AC50 [2]: 12.7 µM (active) | AC50 [3]: 9.8 µM (active)

CCOC(=O)CCN(SN(C)C(=O)Oc1cccc2c1OC(C)(C)C2)C(C)C
outcome [1]: inactive | AC50 [2]: 23.1 µM (active) | outcome [3]: inactive

Cc1ccc2nc3sc(=O)sc3nc2c1
outcome [1]: inactive | AC50 [2]: 7.93 µM (active) | AC50 [3]: 5 µM (active)

N#Cc1cccnc1
outcome [1]: inactive | outcome [2]: inactive | outcome [3]: inactive

Oc1cc(Cl)c(Cl)cc1Cl
AC50 [1]: 31.1 µM (active) | AC50 [2]: 30.6 µM (active) | AC50 [3]: 27.6 µM (active)

OC(Cc1ccccc1Cl)(Cn1cncn1)C1(Cl)CC1 (configuration not stated)
outcome [1]: inactive | outcome [2]: inactive | outcome [3]: inactive

O=[N+]([O-])c1ccc(Nc2ccccc2)cc1
outcome [1]: inactive | outcome [2]: inactive | outcome [3]: inactive

NC(=O)CCl
outcome [1]: inactive | outcome [2]: inactive | outcome [3]: inactive

c1ccc(-c2cccc(-c3ccccc3)c2)cc1
AC50 [1]: 20 µM (active) | AC50 [2]: 29.2 µM (active) | AC50 [3]: 27.5 µM (active)

Oc1c(Cl)cc(Cl)cc1Cl
outcome [1]: inactive | outcome [2]: inactive | outcome [3]: inactive

Cc1cc(Cl)ccc1N
outcome [1]: inactive | outcome [2]: inactive | outcome [3]: inactive

O=S(=O)(c1ccc(Cl)cc1)c1cc(Cl)c(Cl)cc1Cl
outcome [1]: inactive | AC50 [2]: 10.8 µM (active) | outcome [3]: inactive

CC(C)N(C(=O)CCl)c1ccccc1
outcome [1]: inactive | AC50 [2]: 3.59 µM (active) | AC50 [3]: 33.8 µM (active)

O=C(O)COc1cc(Cl)c(Cl)cc1Cl
outcome [1]: inactive | outcome [2]: inactive | outcome [3]: inactive

Clc1cccc(Cl)c1
outcome [1]: inactive | outcome [2]: inactive | outcome [3]: inactive

CC(C=O)Cc1ccc2c(c1)OCO2 (configuration not stated)
outcome [1]: inactive | outcome [2]: inactive | outcome [3]: inactive

Cc1c([N+](=O)[O-])c(C)c([N+](=O)[O-])c(C(C)(C)C)c1[N+](=O)[O-]
outcome [1]: inactive | AC50 [2]: 6.82 µM (active) | outcome [3]: inactive

COc1ccccc1N
outcome [1]: inactive | outcome [2]: inactive | outcome [3]: inactive

Cc1cc(Cl)ccc1OC(C)C(=O)O (configuration not stated)
outcome [1]: inactive | outcome [2]: inactive | outcome [3]: inactive

OC(Cc1ccccc1Cl)(Cn1[nH]cnc1=S)C1(Cl)CC1 (configuration not stated)
AC50 [1]: 3.97 µM (active) | AC50 [2]: 20 µM (active) | outcome [3]: inactive

O=C(CCl)NCO
outcome [1]: inactive | outcome [2]: inactive | outcome [3]: inactive

O=[N+]([O-])c1cccc2ccccc12
outcome [1]: inactive | outcome [2]: inactive | outcome [3]: inactive

CCOP(=S)(OCC)OP(=S)(OCC)OCC
AC50 [1]: 36 µM (active) | AC50 [2]: 20 µM (active) | outcome [3]: inactive

OCCCCO
outcome [1]: inactive | AC50 [2]: 0.61 µM (active) | outcome [2]: inactive | outcome [3]: inactive

CCOP(=S)(OCC)SCS(=O)(=O)C(C)(C)C
outcome [1]: inactive | outcome [2]: inactive | outcome [3]: inactive

CCOC(=O)C(SP(=S)(OC)OC)c1ccccc1 (configuration not stated)
outcome [1]: inactive | AC50 [2]: 35.3 µM (active) | outcome [3]: inactive

CC(C)(C)c1cc([N+](=O)[O-])cc(C(C)(C)C)c1O
AC50 [1]: 0.0941 µM (active) | outcome [2]: inactive | AC50 [3]: 0.215 µM (active)

CCCCCCCCCCCCc1cccc(S(=O)(=O)O)c1
outcome [1]: inactive | outcome [2]: inactive | outcome [3]: inactive

Cc1cc(C)cc(C)c1
outcome [1]: inactive | outcome [2]: inactive | outcome [3]: inactive

OCCN(CCO)CCO
outcome [1]: inactive | outcome [2]: inactive | outcome [3]: inactive

COC(=O)Nc1cccc(OC(=O)Nc2cccc(C)c2)c1
outcome [4]: inactive
